The values below come from the supplement of paper PMC10338343.

± gives the standard deviation.
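Also: 1 nM active piRISC with 0.1 nM target library at 33 °C single turnover.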

The subject of this assay is MILI (PIWIL2) piRISC loaded with piRNA #1 (26 nt). Kind of assay: pre-steady-state target cleavage rate (min^-1); guide: piRNA #1 5'p-UGAGGUAGUAGGUUGUAUAGUAUCCA; MIWI and MILI are mouse PIWI proteins and EfPiwi is from a freshwater sponge; tags in brackets are library labels; higher = faster piRNA-guided slicing of the target. The note with it: auxiliary factor: 500 nM mouse GTSF1. A digest of the protocol: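 Three pooled Cleave-'n-Seq trials supplied the data, with k3 capped at 0.0001 min^-1. In each, […] transcribed, DNA-blocked target RNA library and 1 nM active affinity-purified piRISC with one synthetic guide reacted in HEPES–potassium acetate buffer at 33 °C for 0–8 or 0–960 min, with or without 500 nM GTSF1 partner protein. Uncleaved targets were sequenced and normalised to depth and to weakly complementary targets. A burst-and-steady-state fit provided the pre-steady-state cleavage rate.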
With GGAGACCUAAGUAUUCAACCUACUACCUCA, the “pre-steady-state target cleavage rate” value came to 0.0617 ± 0.0092.

As to GGAGACCUAUGAUUACAAGCUACAACCUCA, the “pre-steady-state target cleavage rate” value came to 0.0159 ± 0.0045.

In the case of GGAGACCUUACUAAACAACCUACUUCCUCA, the “pre-steady-state target cleavage rate” value came out at 0.0656 ± 0.014. Then GGAGACCUUACUAUUCAACCUAGUACCUCA, with 0.0486 ± 0.011. GGAGACCUAUGAAUACUUCCUACUACCUCA: the “pre-steady-state target cleavage rate” value came to 0.00297 ± 0.0022. Then GGAGACCUAUGAAUACAACCUACUACACUCA, with 0.00526 ± 0.0026; and GGAGACCUAUCUAUACAACGUAGUACCUCA, with 0.00772 ± 0.0031; and GGAGACCUAUCUAUACAACCUACAAGCUCA, with 0.0435 ± 0.012. Then GGAGACCUAACUAUACUACCUACUACCUGA, with 0.0917 ± 0.025; and GGAGACCUAUGUUUACAACCUAGUACCUCA, with 0.00404 ± 0.0027.

Turning to GGAGACGAUUCUAUACAACCUAGUACCUCA, the “pre-steady-state target cleavage rate” value was found to be 0.07 ± 0.011. Then GGAGACCUUACAUUACAACCUACUACCUCA, with 0.0294 ± 0.0055; and GGAGACCUAUGAUUACAACCUACUACACUCA, with 0.00616 ± 0.0025; and GGAGACCUUACUAUACAACCUACUUGCUCA, with 0.098 ± 0.021.

As for GGAGACCUAACAAUACAACCUACUACGUCA, the “pre-steady-state target cleavage rate” value was determined as 0.023 ± 0.0089.

For the sequence GGAGACCUAUGAUUAGCAACCUACUACCUCA, the “pre-steady-state target cleavage rate” value was found to be 0.00597 ± 0.0035. Then GGAGACCUAUGAUAACAAGCUACAACCUCA, with 0.0095 ± 0.0029; and GGAGAGCAUACUAUAGAACCUACUACCUCA, with 0.142 ± 0.012; and GGAGACCUAUGAUAUGUACCUACUAGCUCA, with < 0.0001.

With GGAGACCUUACUAUACAACCUAGAACCUCA, the “pre-steady-state target cleavage rate” value was 0.00842 ± 0.0033. Then GGAGACCUUACUAUUCAACCUACUACGUCA, with 0.0709 ± 0.0096; and GGAGACCUAUGAAUACAAGCUACUACGUCA, with 0.0102 ± 0.003; and GGAGAGGAAACUAUACAUCCUACUACCUCA, with 0.302 ± 0.029. Then GGAGACCUUUCUAUACAACCAACUACCUCA, with 0.00462 ± 0.0029; and GGAGACCUAUCUAUACAACCUACUACGACA, with 0.0627 ± 0.01; and GGAGACCUAUCUGUACAACCUACUACCUCA, with 0.0491 ± 0.0092. Then GGAGACCAUACUAUAGAACCUACUACCUGA, with 0.00906 ± 0.0046; and GGAGACCUAACUAUAGAACGUACUACCUCA, with 0.00603 ± 0.0028; and GGAGACCUAUGAUAUGUACCUACUACCCA, with < 0.0001. Consider GGAGACCUAUGUAUACAACGUACUACCUGA, for which the “pre-steady-state target cleavage rate” value worked out at 0.00357 ± 0.0021. Then GGAGACCUAUGUAUACAACCUACAUACCUCA, with 0.043 ± 0.0061. Consider GGAGACCAUAGUAUACAACCUAGUACCUCA, for which the “pre-steady-state target cleavage rate” value stood at 0.0677 ± 0.011. Regarding GGAGACCUUACUAUACAAGCAACUACCUCA, the “pre-steady-state target cleavage rate” value came out at 0.0104 ± 0.0031. Then GGAGACCUAUGAUAUGUGCCUACUACCUCA, with < 0.0001; and GGAGACGAUAGUAUACAACCUACUUCCUCA, with 0.0731 ± 0.015. Then GGAGACCUAUGUAUACAUCCUACUACCACA, with 0.163 ± 0.017; and GGAGACCAUACUAUACAACCUACAACCACA, with 0.0647 ± 0.017.

Turning to GGAGACCUUACUAUACAACCUACUAUCCUCA, the “pre-steady-state target cleavage rate” value worked out at 0.194 ± 0.022. As to “GGAGACCUUACUAUACAAGGAUGAUGGAGA [g13:g22:cont:t1A]”, the “pre-steady-state target cleavage rate” value was < 0.0001. Then GGAGAGCAUACUAUACAUCCUACUACCUCA, with 0.335 ± 0.02.
